Results published in PubChem BioAssay (NCI).
About 79,000 compounds went through this panel and 15% of them were active in at least one assay; those are over-represented in the sample as a whole. A number with no mark means an inactive call. Active and inactive are the calls of the source. Rule as the data show it: active = growth inhibition above about 70%; inactive = the rest.

Test: NCI Yeast Anticancer Drug Screen. Data for the rad50EPP+ strain (AID 151);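 also: 0% = growth of vehicle-treated control cultures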
Conditions: S. cerevisiae rad50 mutant strain, at 3.7 µM, active compounds read high
Method in brief: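 One strain with a rad50 alteration (rad50EPP+) was compound-treated, its growth then compared to that of vehicle controls.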

Structure (SMILES)	growth inhibition
Cc1cccc2c(C(O)CBr)cc(-c3ccc(Cl)cc3)nc12 (stereo not given)	10%
CN(C)C[C@H]1CC[C@@H](CN(C)C)C1=O	12%
CC1=C(SCCO)C(=O)c2ccccc2C1=O	5%
COC(=O)CCNc1c2ccccc2nc2cccc([N+](=O)[O-])c12	49%
CC(/C=C/c1ccc2c(c1)OCO2)[N+](=O)[O-] (stereo not given)	94% (active)
COC(=O)C1=C(C)NC(C)=C(C(=O)OCCCN2CCC(c3ccccc3)(c3ccccc3)CC2)C1c1cccc([N+](=O)[O-])c1 (stereo not given)	86% (active)
CCOC(=O)c1cnc2c(C(F)(F)F)cccc2c1N=[N+]=[N-]	0%
O=[N+]([O-])c1cc2no[n+]([O-])c2cc1N1CCCCC1	83% (active)
COC(=O)c1ccc(NCC2=CC(=O)C=CC2=O)cc1O	63%
CCCCCCCCNC(=O)C1=C(C)NC(C)=C(C(=O)NCCCCCCCC)C1	-1%
S=C(Nc1ccc(Cl)c(Cl)c1)SCc1ccc2c(c1)OCO2	84% (active)
O=S(=O)(CCCl)c1ccccc1Cl	15%
Nc1ccccc1CC(O)C(=O)O (stereo not given)	1%
CN(C)c1ccc(Sc2ccc3nc(N)nc(N)c3c2)cc1	30%
CC(C)C1=CCC2C(=C1)CCC1C(C)(C(=O)O)CCCC21C (stereo not given) (tested in a mixture with another compound)	33%
Cc1ccc(S(=O)(=O)Oc2cc(Cl)c(Cl)cc2Cl)cc1	9%
CSC(=S)Nc1cc(C)ccn1	-15%
CC(C)c1cc(C(C)C)c(O)c(C([O-])[O-])c1.CC(C)c1cc(C(C)C)c(O)c(C([O-])[O-])c1.CC(C)c1cc(C(C)C)c(O)c(C([OH2+])[OH2+])c1.CC(C)c1cc(C(C)C)c(O)c(C([OH2+])[OH2+])c1.[Cu+2].[Cu+2].[OH3+].[OH3+]	0%
Cc1cc(I)ccc1N	-11%
CC(Br)C(=O)c1ccc2cc(Br)c3ccccc3c2c1 (stereo not given)	14%

Structure (SMILES)	growth inhibition
O=C(Nc1ccccc1)OCCc1ccc(Cl)c(Cl)c1	26%
O=Cc1cccc2ccc3ccccc3c12	15%
O=[N+]([O-])CC(SCc1ccccc1)c1ccc2c(c1)OCO2 (stereo not given)	91% (active)
CC1(Cl)CC(O)C2(CC1Br)C1(C)OC1C1OC1(Br)C2(C)C (stereo not given)	-12%
Cc1cc(O)cc(O)c1N=Nc1ccc([N+](=O)[O-])cc1	12%
CCCCCCCCCCCCCC[N+](C)(CC(=O)[O-])Cc1ccccc1 (stereo not given)	32%
CC1=NN(c2cccc(Cl)c2)C(=O)C1	-50%
CC(=O)OCc1ccc(O)c(C=O)c1	-2%
Cc1ccc2ccc3cccc4ccc1c2c34	4%
Cc1nc(-[n+]2nc(-c3ccncc3)nn2-c2ccccc2)sc1C	16%
C(CCSC1=NCCN1)CSC1=NCCN1 (tested in a mixture with another compound)	46%
CCCCCCCCCCC(=O)Cl	22%
COC1C=COC2(C)Oc3c(C)c(O)c4c(c3C2=O)/C(=N/C2CCC(O)OC2C)C=C(NC(=O)/C(C)=C\C(=O)C2CC2C(O)C(C)C(O)C(C)C(OC(C)=O)C1C)C4=O (stereo not given)	-10%
S=c1[nH]nc(Nc2ccc(Cl)cc2)s1	-10%
O=C1CSC(/C=C/c2ccccc2)N1c1ccc(-c2ccc(-n3c(-c4ccccc4)nc4ccccc4c3=O)cc2)cc1 (stereo not given)	10%
O=C1C=CC(=O)N1c1ccc2c(c1)Cc1cc(NC(=O)C(F)(F)F)ccc1-2	73% (active)
Brc1ccc(-c2cc3c(cc2C2SCCS2)OCO3)cc1	-10%
Oc1ccc2ccccc2c1C(c1ccc(Cl)cc1)c1c(O)ccc2ccccc12	-61%
C[CH2][Sn]([CH2]C)([O]C(=O)C(OC(C)=O)c1ccccc1)[O]C(=O)C(OC(C)=O)c1ccccc1 (stereo not given)	2%
Cc1ccc2ccc(O)cc2c1	-49%

Same assay, conditions: S. cerevisiae rad50 mutant strain, at 11.0 µM, active compounds read high

Structure (SMILES)	growth inhibition
Cc1cccc2c(C(O)CBr)cc(-c3ccc(Cl)cc3)nc12 (stereo not given)	32%
CN(C)C[C@H]1CC[C@@H](CN(C)C)C1=O	27%
CC1=C(SCCO)C(=O)c2ccccc2C1=O	35%
COC(=O)CCNc1c2ccccc2nc2cccc([N+](=O)[O-])c12	80% (active)
CC(/C=C/c1ccc2c(c1)OCO2)[N+](=O)[O-] (stereo not given)	99% (active)
COC(=O)C1=C(C)NC(C)=C(C(=O)OCCCN2CCC(c3ccccc3)(c3ccccc3)CC2)C1c1cccc([N+](=O)[O-])c1 (stereo not given)	88% (active)
CCOC(=O)c1cnc2c(C(F)(F)F)cccc2c1N=[N+]=[N-]	-5%
O=[N+]([O-])c1cc2no[n+]([O-])c2cc1N1CCCCC1	98% (active)
COC(=O)c1ccc(NCC2=CC(=O)C=CC2=O)cc1O	89% (active)
CCCCCCCCNC(=O)C1=C(C)NC(C)=C(C(=O)NCCCCCCCC)C1	2%
S=C(Nc1ccc(Cl)c(Cl)c1)SCc1ccc2c(c1)OCO2	99% (active)
O=S(=O)(CCCl)c1ccccc1Cl	43%
Nc1ccccc1CC(O)C(=O)O (stereo not given)	-1%
CN(C)c1ccc(Sc2ccc3nc(N)nc(N)c3c2)cc1	24%
CC(C)C1=CCC2C(=C1)CCC1C(C)(C(=O)O)CCCC21C (stereo not given) (tested in a mixture with another compound)	37%
Cc1ccc(S(=O)(=O)Oc2cc(Cl)c(Cl)cc2Cl)cc1	27%
CSC(=S)Nc1cc(C)ccn1	29%
CC(C)c1cc(C(C)C)c(O)c(C([O-])[O-])c1.CC(C)c1cc(C(C)C)c(O)c(C([O-])[O-])c1.CC(C)c1cc(C(C)C)c(O)c(C([OH2+])[OH2+])c1.CC(C)c1cc(C(C)C)c(O)c(C([OH2+])[OH2+])c1.[Cu+2].[Cu+2].[OH3+].[OH3+]	4%
Cc1cc(I)ccc1N	-8%
CC(Br)C(=O)c1ccc2cc(Br)c3ccccc3c2c1 (stereo not given)	24%

Structure (SMILES)	growth inhibition
O=C(Nc1ccccc1)OCCc1ccc(Cl)c(Cl)c1	39%
O=Cc1cccc2ccc3ccccc3c12	36%
O=[N+]([O-])CC(SCc1ccccc1)c1ccc2c(c1)OCO2 (stereo not given)	97% (active)
CC1(Cl)CC(O)C2(CC1Br)C1(C)OC1C1OC1(Br)C2(C)C (stereo not given)	-21%
Cc1cc(O)cc(O)c1N=Nc1ccc([N+](=O)[O-])cc1	15%
CCCCCCCCCCCCCC[N+](C)(CC(=O)[O-])Cc1ccccc1 (stereo not given)	99% (active)
CC1=NN(c2cccc(Cl)c2)C(=O)C1	-38%
CC(=O)OCc1ccc(O)c(C=O)c1	-10%
Cc1ccc2ccc3cccc4ccc1c2c34	20%
Cc1nc(-[n+]2nc(-c3ccncc3)nn2-c2ccccc2)sc1C	41%
C(CCSC1=NCCN1)CSC1=NCCN1 (tested in a mixture with another compound)	78% (active)
CCCCCCCCCCC(=O)Cl	25%
COC1C=COC2(C)Oc3c(C)c(O)c4c(c3C2=O)/C(=N/C2CCC(O)OC2C)C=C(NC(=O)/C(C)=C\C(=O)C2CC2C(O)C(C)C(O)C(C)C(OC(C)=O)C1C)C4=O (stereo not given)	-14%
S=c1[nH]nc(Nc2ccc(Cl)cc2)s1	13%
O=C1CSC(/C=C/c2ccccc2)N1c1ccc(-c2ccc(-n3c(-c4ccccc4)nc4ccccc4c3=O)cc2)cc1 (stereo not given)	19%
O=C1C=CC(=O)N1c1ccc2c(c1)Cc1cc(NC(=O)C(F)(F)F)ccc1-2	88% (active)
Brc1ccc(-c2cc3c(cc2C2SCCS2)OCO3)cc1	9%
Oc1ccc2ccccc2c1C(c1ccc(Cl)cc1)c1c(O)ccc2ccccc12	-55%
C[CH2][Sn]([CH2]C)([O]C(=O)C(OC(C)=O)c1ccccc1)[O]C(=O)C(OC(C)=O)c1ccccc1 (stereo not given)	7%
Cc1ccc2ccc(O)cc2c1	-25%
